AmpC inh no detg – blocks E. coli AmpC beta-lactamase in detergent-free assay. actives 0.52% (n = 330,000). AmpC nitrocefin hydrolysis, absorbance 480 nm, 0.0001% Triton. Potency, µM (doses to about 57.1 µM), without a hit: at the top dose activity change, negative = inhibition, hits mostly inhibitors;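 also: plate controls were no compound for no effect and no enzyme for full effect; nearly all actives have a fitted effect of over 20% in size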
Target sequence (P00811 whole entry, looked up): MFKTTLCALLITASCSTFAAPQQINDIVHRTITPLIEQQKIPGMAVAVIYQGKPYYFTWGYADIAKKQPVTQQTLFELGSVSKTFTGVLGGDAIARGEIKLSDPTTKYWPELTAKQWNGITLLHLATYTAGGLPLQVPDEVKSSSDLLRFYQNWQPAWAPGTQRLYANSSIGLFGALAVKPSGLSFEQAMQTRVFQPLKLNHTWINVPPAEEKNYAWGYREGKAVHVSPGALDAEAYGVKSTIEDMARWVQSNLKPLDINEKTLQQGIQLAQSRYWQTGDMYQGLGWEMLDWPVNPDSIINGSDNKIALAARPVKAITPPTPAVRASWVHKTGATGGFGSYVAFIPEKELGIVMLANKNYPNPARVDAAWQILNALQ
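20 mM phosphate pH 7.0 + 0.01% (detergent screen) or 0.0001% Triton X-100; 5.3 nM AmpC reagent; cpd preinc 15 min RT; nitrocefin (800 uM stock) to start; A480 q20 s × 4 min; Activity was normalised to no-enzyme and no-compound control wells.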
SARS PLpro yeast – inhibitors of SARS-CoV papain-like protease in yeast; actives 0.19% (n = 330,000); Potency, µM (highest dose often 32.9 µM), without a hit: at the top dose activity, positive = growth rescue, usual class: activators; S. cerevisiae expressing SARS-CoV PLpro, growth rescue; AID 485353; calls by dose curve; also: 0% is about no effect; nearly all actives have a fitted effect of over 55% in size
AMA1-RON2 inh – disrupts binding of P. falciparum AMA1 to RON2. Potency, µM (series often up to 58.2 µM), for the others: at the highest dose activity change, negative = inhibition, most hits filed as inhibitors. AlphaScreen AMA1-biotinylated RON2 peptide binding. actives 0.2% (n = 360,000). AID 720542;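 also: 0% = vehicle wells and -100% = peptide control; nearly all actives have a fitted effect of over 45% in size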
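AMA1 (3D7) with his tag at 25 nM final met compounds first, then biotinylated RON2 peptide at 25 nM; detection used donor plus acceptor beads, 10 µg/mL apiece, read by AlphaScreen after 30 min at room temperature.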
AmpC detergent – blocks E. coli AmpC beta-lactamase in detergent assay. AmpC hydrolysis of nitrocefin, absorbance 480 nm, 0.01% Triton. Potency, µM (highest dose often 114 µM), for inactives: top-dose activity change, negative = inhibition, usual class: inhibitors. actives 0.041% (n = 370,000). AID 485294;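 also: 0% = no-compound wells and -100% = no-enzyme wells; nearly all actives have a fitted effect of over 25% in size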
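20 mM phosphate pH 7.0 + 0.01% (detergent screen) or 0.0001% Triton X-100; 5.3 nM AmpC reagent; cpd preinc 15 min RT; nitrocefin (800 uM stock) to start; A480 q20 s × 4 min; Activity was normalised to no-enzyme and no-compound control wells.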
NS1 function inh – inhibitors of influenza NS1 protein function; Potency, µM (highest dose often 46.1 µM), for inactives: at the highest dose activity, positive = more growth; actives 0.4% (n = 270,000); calls by dose curve; also: actives are rising curves; nearly all actives have a fitted effect of over 50% in size
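Compounds were scored for reversing the slow growth caused by influenza A NS1 in S. cerevisiae, measured by optical density at 600 nm. Assay medium contained 2% galactose at pH 6.0; NS1-free yeast of the same strain were the positive control.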
* = called active by the depositor; ? = inconclusive; / = no result given; [ ] = another dose, or the depositor's remark. The list is not random: actives were taken first. Their share in the collection is about 0.99%. Unless noted, calls follow the shape of the dose curve; as a rule, active = well fitted curve in the direction sought with a large enough effect; inconclusive = small, poorly fitted or top-dose-only effect, or another doubt; inactive = no such curve, though single readings can be large; an effect the other way counts as inactive or inconclusive. Potency is read from the fitted curve at half-maximal effect.

SMILES | AmpC inh no detg | SARS PLpro yeast | AMA1-RON2 inh | AmpC detergent | NS1 function inh
C=CCNc1ncnc2c1[nH]c1ccc(C)cc12 | 13µM* | 4% | 15% | ? | -13%
Cc1ccc2nc(N/C(=N/S(=O)(=O)c3cccs3)c3ccccc3Cl)sc2c1 | 13µM* | 2% | 14% | -13% | /
COc1ccc(C(=O)/C=C/Nc2cc(C)on2)c(OC)c1 | -3% | -13% | -3% | -8% | -38%
CC(=NNC(=S)N1CCN(c2ccccn2)CC1)c1ccccn1 | / | / | 14% | / | /
O=C(N/N=C/c1ccccn1)c1ccc(N/N=C/c2ccccn2)cc1 | 29% | -1% | 20% | 7% | /
COc1ccc2c(c1)CC(NC(=O)Nc1cc(Cl)ccc1OC)CO2 (stereo not given) | / | / | / | 15% | /
Cc1sc2ncn(CC(=O)Nc3cccc(C(F)(F)F)c3)c(=O)c2c1S(=O)(=O)N1CCN(C)CC1 | / | / | / | 7% | /
CO[C@@]1(NC(=O)Cc2cccs2)C(=O)N2C(C(=O)O)=C(COC(N)=O)CS[C@@H]21 | -41% | 1% | 44% | 40µM* | 16%
O=C(CCCSc1ccccc1)Nc1nc(-c2ccco2)c(-c2ccco2)s1 | 28µM* | -4% | ? | -5% | 23%
CNC(=S)NNC(=O)Cc1ccccc1 | 0.28µM* | -2% | 77% | -1% | -3%
CC(=O)NC(CCS(C)(=O)=O)C(=O)Nc1ccccc1 (stereo not given) | 5µM* | -2% | -2% | ? | -2%
CCn1c(SCC(=O)N2CCN(c3ccccc3)CC2)nc2c(c1=O)SC(C)C2 (stereo not given) | 77% | -2% | -16% | -7% | -42%
CCOc1ccc(N(c2nc(-c3ccc(OC)c(OC)c3)no2)c2nc(-c3ccc(OC)c(OC)c3)no2)cc1 | / | / | / | -1% | /
CCCCNC(=O)c1c(C)oc2ncn(CC(C)C)c(=O)c12 | / | / | / | -9% | /
CC(C)CCNC(=O)C1C2C=CC3(CN(Cc4ccccc4Cl)C(=O)C13)O2 (stereo not given) | 8.9µM* | 7% | 10% | ? | 7%
O=C(Nc1cccc(Cl)c1)c1cccc(Oc2ccc([N+](=O)[O-])cc2Cl)c1 | ? | -17% | -14% | -18% | 0%
COc1ccccc1CCNC(=O)c1cccn1-c1nnc(N2CCCC2)s1 | / | / | / | 5% | /
O=C(CCCn1c(=S)[nH]c2ccc(Br)cc2c1=O)NCC1CCCO1 (stereo not given) | -11% | ? | 77% | -1% | 1.8µM*
CCc1ccccc1N1CSC2=C(C#N)C(c3ccccc3F)CC(=O)N2C1 (stereo not given) | -34% | -4% | 25% | 4% | 0.89µM*
COc1ccc(OCCNc2c([N+](=O)[O-])c(=O)oc3ccccc23)cc1 | 28µM* | -1% | -7% | ? | /
O=C1/C(=C\c2ccc(O)c(O)c2)SC(=S)N1Cc1ccccc1 | 11µM* | -11% | ? | -5% | -61%
CCCn1nc([N+](=O)[O-])c(C(C#N)c2nc3ccccc3s2)c(Cl)c1=O (stereo not given) | 14µM* | -57% | ? | -11% | -61%
CCOc1ccc(CNC(=O)C2=Cc3cc(Br)ccc3OC2)cc1OC | / | / | / | -6% | /
O=[N+]([O-])c1ccc(O)c(/C=N/Nc2nc3ccccc3[nH]2)c1 | -25% | 11µM* | 41% | ? | 2%
CCOc1ccc(C(=O)OCC(=O)Nc2cccnc2Cl)cc1OCC | 22% | -4% | 13%[11.6 µM] | / | /
SMILES | AmpC inh no detg | SARS PLpro yeast | AMA1-RON2 inh | AmpC detergent | NS1 function inh
Cc1ccc(CN(C(=O)COc2cccc([N+](=O)[O-])c2)c2ccccn2)o1 | / | / | / | 14% | /
Cc1ccc(-c2nc(C#N)c(NCc3cccc4c3OCO4)o2)cc1 | 0.32µM* | -11% | -21% | 8% | -34%
O=C(Cc1ccccc1)Nc1nc2ccccc2[nH]1 | -20% | 6% | 42% | -5% | 0%
O=C(N/N=C/c1c(O)n(CCC2=CCCCC2)c(=S)[nH]c1=O)c1ccccc1 | -36% | 11µM* | 34% | ? | ?
CC1=NN(c2ccccc2)C(=O)C1=Cc1ccccc1 | / | / | -5% | / | /
O=C(CSc1nnc(SCc2cccc3ccccc23)s1)c1ccc2c(c1)OCO2 | 25µM* | -9% | 41% | -9% | 7%
COc1cc(NS(=O)(=O)c2ccc(NC(=O)c3ccccc3C(=O)O)cc2)nc(OC)n1 | / | / | / | -1% | /

Bioassay records deposited in PubChem BioAssay by National Center for Advancing Translational Sciences (NCATS).
